GLP-1R agonist: activates the human GLP-1 receptor; HEK293 GLP-1R CRE-luciferase, luminescence, 4-6 h; cells express a hypersensitive GLP-1R form; Potency, µM (series often up to 45.6 µM), inactives show top-dose activation, actives largely listed as activators; 0.007% of 380,000 active; AID 624172; further: potency means the concentration at half of the fitted maximal effect; % of control where 0% means no effect
Target sequence (P43220 whole entry, looked up): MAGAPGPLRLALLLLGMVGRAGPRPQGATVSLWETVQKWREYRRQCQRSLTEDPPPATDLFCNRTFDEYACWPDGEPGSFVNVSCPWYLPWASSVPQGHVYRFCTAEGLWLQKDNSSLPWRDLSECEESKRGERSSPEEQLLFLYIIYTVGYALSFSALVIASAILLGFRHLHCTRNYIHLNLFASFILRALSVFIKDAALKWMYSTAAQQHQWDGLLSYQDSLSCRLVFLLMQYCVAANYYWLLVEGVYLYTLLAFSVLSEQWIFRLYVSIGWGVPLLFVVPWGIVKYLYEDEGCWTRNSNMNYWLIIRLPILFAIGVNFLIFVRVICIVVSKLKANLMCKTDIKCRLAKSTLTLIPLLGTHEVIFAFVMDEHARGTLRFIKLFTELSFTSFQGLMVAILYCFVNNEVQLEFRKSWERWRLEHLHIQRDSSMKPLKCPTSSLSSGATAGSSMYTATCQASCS
GLP1R inv ag: GLP-1 receptor (human) inverse agonism | P43220 | 1.6% of 410,000 active | HEK293 GLP-1R CRE-luciferase, luminescence, 24 h; GLP-1R form is constitutively active | Potency, µM (titrated, usually from 38.3 µM), without a hit: top-dose activity change, negative = inhibition, hits mostly inhibitors | AID 624417; further: potency means the concentration at half of the fitted maximal effect; on the % scale 0 is the no-effect control and ±100 the full control effect; nearly all actives have a fitted effect of over 55% in size
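Inverse agonists were sought by their lowering of basal cAMP reporter luciferase output in HEK293 cells stably carrying constitutively active human GLP-1R, after 24 h compound treatment.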
TRPML1 inh: human mucolipin-1 channel inhibition. Q9GZU1. TRPML1-inducible cells, Ca2+ dye fluorescence, FDSS; active compounds read low; inhibition of EC80 agonist-evoked calcium signal. activity change, negative = inhibition, % (test concentration not listed). 0.02% of 390,000 active. AID 624415; in the data active means activity change below about -50%; inconclusive means between about -30% and that limit;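 further: stimulus is agonist 54-4 at its EC80 concentration; on the % scale 0 is the no-effect control and ±100 the full control effect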
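Tet-induced TRPML1-DL cells loaded with Ca8 no-wash calcium dye were read kinetically on FDSS. Compound addition was followed by EC80 agonist 54-4 (4 uM final); inhibition was read over 110 s.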
TRPML1 agonist: activates the human TRPML1 channel; Q9GZU1; TRPML1-expressing cells, Ca2+ dye fluorescence, FDSS; activation, % (concentration not given with the values); 0.12% of 410,000 active; AID 624414; in the data active means activation above about 50%; inconclusive means mostly about 30% to 49%; further: 0% is about no effect
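Tetracycline-induced TRPML1-DL cells are seeded and incubated overnight before loading with a no-wash Ca2+ dye and quencher. Agonist activity is taken from the 110 s fluorescence read following compound pin-transfer on an FDSS, before EC80 54-4 challenge.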
GLP1R cytotox: cytotoxic in the GLP-1 receptor inverse agonist counter-screen; Potency, µM (highest dose often 38.3 µM), for inactives: at the highest dose activity change, negative = inhibition, hits mostly inhibitors; HEK293 cAMP-luciferase reporter cells, luminescence, 24 h; AID 624418; 0.13% of 410,000 active;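 further: loss of luciferase light is scored as toxicity; potency means the concentration at half of the fitted maximal effect; on the % scale 0 is the no-effect control and ±100 the full control effect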
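MLSMR compounds, 24 hr on cells at 37 deg C/5% CO2; luminescence after luciferase reagent (12 min RT). Inhibition counted as the undesired cytotoxic outcome.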
An asterisk follows results filed as active; ? = inconclusive; . = not tested or not shown. Hits are enriched below; roughly 1.8% of the tested compounds scored in any of these assays. Unless noted, the call rests on the fitted dose curve; in most records, active means well fitted curve in the direction sought with a large enough effect; inconclusive means small, poorly fitted or top-dose-only effect, or another doubt; inactive means no such curve, though single readings can be large; an effect the other way counts as inactive or inconclusive.

SMILES	GLP-1R agonist	GLP1R inv ag	TRPML1 inh	TRPML1 agonist	GLP1R cytotox
CCC(=O)NC(c1ccccc1)c1c(OC(C)=O)ccc2ccccc12 (configuration not stated)	6.5%	?	3.9	-0.1	7.2%
CSc1ncc(C(=O)N2CCN(c3cc(C)ccc3C)CC2)c(C)n1	.	0.6%	7.5	0.8	18.1%
COc1cccc(C(C)NC(=O)Nc2ccccc2Cl)c1 (configuration not stated)	-0.6%	12.6µM*	2.5	5.3	23.5%
Cc1ccc(-n2nc(C(=O)Nc3ccc(F)cc3F)c3c4ccccc4n(C)c3c2=O)cc1	.	4.4%	-3.3	0.8	-1.8%
Cc1[nH]c2ccccc2c1CCN(Cc1cccnc1)C(=S)Nc1ccc(F)cc1	1.3%	?	8.7	-0.3	1.6%
CC(C)c1ccc(NC(=O)CSC2=Nc3ccccc3C3=NC(CCC(=O)NC4CCCCC4)C(=O)N23)cc1 (configuration not stated)	.	-14.4%	18.6	-0.4	-3.1%
COc1ccc(C)cc1S(=O)(=O)Nc1ccc(F)c(Cl)c1	-2.9%	10µM*	6.5	0.0	-7.9%
Cc1ccc(NC(=O)Cn2nc(C)c3nn(-c4ccc(Cl)cc4)c(C)c3c2=O)cc1F	.	-4.4%	-11.6	0.1	-11.4%
CNC(=O)c1nnsc1S(=O)(=O)c1ccc(Cl)cc1	-7.6%	4.47µM*	-28.2	2.6	?
CCCN1C(=O)c2ccccc2NC1c1ccc(OC)c(CSc2ccccn2)c1 (configuration not stated)	17.5%	12.6µM*	-7.1	2.8	4.7%
Cc1ccc(N2C(=O)N(CC(=O)Nc3ccc([N+](=O)[O-])cc3)C(=O)C2C)cc1 (configuration not stated)	7.8%	11.2µM*	28.4	0.0	-4.7%
COc1cccc(-c2csc(N3CCN(CC(=O)NNC(=O)c4ccc(Cl)cc4)CC3)n2)c1	-2.4%	0.0%	-6.3	-0.1	1.4%
COc1cccc(NC(=O)C(NCC2CCCCC2)c2ccccc2)c1 (configuration not stated)	7.7%	10µM*	7.5	-0.4	-7.3%
O=C(c1ccccc1Br)N(Cc1ccccc1)c1ccccc1	14.7%	8.91µM*	-5.4	6.9	2.5%
S=C(Nc1ccccc1)Nc1ccc(Br)cn1	5.9%	?	-1.5	1.6	3.55µM*
CC1(C)Cc2ccccc2-c2nc3ccccc3c(=O)n21	11.1%	7.94µM*	3.6	-0.4	-0.2%
Cc1cc(Br)ccc1NC(=O)c1cc2c(s1)-c1ccccc1SC2	.	10µM*	48.1	2.2	-6.9%
CCc1cccc(-n2c(=O)c3cccnc3n2CC(=O)Nc2ccc(F)c(C)c2)c1	.	-1.7%	48.1	1.3	-4.8%
COc1cc(F)ccc1-c1cc(C(=O)NCc2cccc(Cl)c2)[nH]n1	11.1%	?	.	-0.3	-2.7%
COCC(=O)Oc1cc(-c2ccc(C)cc2C)c(OC(=O)COC)c(-c2ccc(C)cc2C)c1	1.4%	2.51µM*	-11.3	0.6	-17.4%
CC(C)(C)n1ncc2c(=O)n(Cc3ccc(OC(F)(F)F)cc3)cnc21	.	.	45.8	0.4	.
COc1ccc(/C=N/NC(=O)Cc2csc(Nc3cccc(C(F)(F)F)c3)n2)cc1C	-1.1%	7.94µM*	-8.1	2.2	?
Cc1cccc(NC(=O)CCNS(=O)(=O)c2ccc3c(c2)CCCC(=O)N3)c1C	-3.0%	4.1%	14.1	1.0	-4.5%
COc1ccc(CNC(=O)C(C)N2CCN(S(=O)(=O)c3ccccc3F)CC2)cc1 (configuration not stated)	8.6%	-4.9%	0.1	4.2	-15.1%
C=CCN1C(=O)c2cccc3c(N4CCCCC4)ccc(c23)C1=O	9.7%	10.7%	1.6	55.2*	311.9%
Cc1cc(C)c(C#N)c(SCC(=O)CC(=O)OC(C)C)n1	-0.6%	0.0%	-21.5	-0.1	4.9%
Cc1ccc(NC(=O)N2CCN(c3cc(-c4noc(C)n4)ccc3C)CC2)c(C)c1	-6.8%	9.5%	13.3	0.7	2.6%
CCOC(=O)[C@H](CCc1ccccc1)N[C@@H](C)C(=O)N(CC(=O)O)C1Cc2ccccc2C1	-6.3%	.	.	.	.
CC(=O)N1CCCN(Cc2cn(-c3ccc(C)cc3)nc2-c2cccc(C)c2)CC1	24.0%	10µM*	6.3	-0.4	-15.1%
CCc1ccc(CSc2nccn2-c2ccccc2)cc1	15.2%	6.31µM*	29.7	2.6	0.0%

Assay outcomes deposited in PubChem by National Center for Advancing Translational Sciences (NCATS).
